Compounds with a hit are over-represented: about 4.7% of the library has one in this group of screens.
tim23-1 inh – inhibits growth of tim23-1 mutant yeast; S. cerevisiae tim23-1 growth, BacTiter-Glo luminescence, 24 h; actives 1.3% (n = 330,000); inhibition, % at 20 µM;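 active means growth inhibition of the mutant yeast at or above 50%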;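 further: temperature-sensitive mutant grown at 25 °C; plate controls were DMSO-treated mutant yeast for no effect and medium wells lacking yeast for full effect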
PfHsp90 set2 – reduces growth (ATP signal) of yeast expressing P. falciparum Hsp90 | S. cerevisiae expressing PfHsp90, BacTiter-Glo ATP, 48 h; yeast lacking PDR1 and PDR3 efflux regulators | inhibition, % at 9.4 µM | actives 0.32% (n = 310,000) | AID 504621;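 active means every replicate shows inhibition above about 80%, whatever the replicate mean, limit read from the data; inconclusive means mean inhibition reaches the set limit but some replicate falls short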;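 further: 0% = DMSO neutral controls and 100% = 20 µM radicicol positive controls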
TIM10 inh – growth inhibitors of TIM10 yeast strain | inhibition, % at 10 µM | S. cerevisiae TIM10 strain growth, BacTiter-Glo luminescence, 24 h | actives 1.4% (n = 330,000) | AID 463195;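 active means inhibition of 40% or more at the single tested concentration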;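 further: wild-type TIM10 isogenic control strain grown at permissive 25 °C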
tim10-1 inh – growth inhibitors of tim10-1 mutant yeast; S. cerevisiae tim10-1 ts strain growth, BacTiter-Glo, 24 h; inhibition, % at 20 µM; actives 2.2% (n = 330,000); AID 463190;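 active means inhibition of at least 40%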;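 further: mutant grown at 25 °C; 0% = DMSO wells with yeast and 100% = wells holding no yeast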
Calb FLC – affects C. albicans growth with fluconazole | C. albicans CaCi-2 (fluconazole-resistant clinical isolate) + fluconazole, Alamar Blue growth, 48 h | growth inhibition, % (no concentration beside the values) | actives 0.57% (n = 300,000);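 active means growth inhibition above about 58% in most replicates, limit read from the data, passing the limit was not always enough; inconclusive means exactly half the replicates above a set limit; inactive means most replicates below a set limit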;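 further: all wells also contain fluconazole at 8 µg/ml as a sub-toxic cotreatment; 0% = median of DMSO wells and 100% = median of geldanamycin control wells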
SKKanGAS inh – SKKanGAS growth inhibition. S. pyogenes SKKanGAS, kanamycin growth, BacTiter-Glo, 6 h. actives 1.3% (n = 300,000). inhibition, % at 7.5 µM. AID 1662;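 active means mean replicate score, as percent of positive control median, at least 50; inconclusive means mean below 50 but one replicate at or above 50; inactive means mean and every replicate below 50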;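 further: strain carries kanamycin resistance gene driven by streptokinase promoter and grows in 40 µg/ml kanamycin; loss of luminescence reflects streptokinase promoter inhibition or plain growth inhibition; 0% = median of DMSO wells and 100% = positive control at its reference dose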
tim10-1 conf – confirmation of tim10-1 mutant yeast growth inhibitors. actives 56% (n = 7,400). shares compounds with tim10-1 inh. S. cerevisiae tim10-1 ts strain growth, BacTiter-Glo, 24 h. AID 463213. inhibition, % at 20 µM;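 active means inhibition of yeast growth at or above a set limit in either of two repeat tests at 20 µM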;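 further: tim10-1 mutant grown at permissive 25 °C to find synthetic lethal compounds; 0% = DMSO yeast wells and 100% = medium wells without yeast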
tim10 confirm – confirmation of TIM10 yeast growth inhibitors; actives 63% (n = 4,600); S. cerevisiae tim10 strain growth, BacTiter-Glo luminescence, 24 h; shares compounds with TIM10 inh; inhibition, % at 10 µM;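 active means inhibition of yeast growth at or above a set limit in either of two replicates at 10 µM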;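 further: this counterscreen used the strain with wild-type TIM10; 0% = yeast with DMSO and 100% = medium wells lacking yeast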
tim23-1 conf – tim23-1 yeast growth inhibition, confirmed. inhibition, % at 20 µM. AID 463218. actives 83% (n = 4,400). S. cerevisiae tim23-1 growth, BacTiter-Glo luminescence, 24 h. shares compounds with tim23-1 inh;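 active means inhibition above about 39% in either of two replicate wells at 20 µM, limit read from the data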;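 further: temperature-sensitive tim23-1 mutant grown at 25 °C; 0% = DMSO wells with yeast and 100% = medium wells without yeast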
* = called active by the depositor.

How did C/C(=N\NC(=O)c1ccccc1Cl)c1ccccn1 do in these assays?
tim23-1 inh: -9.4; PfHsp90 set2: 0.4; TIM10 inh: -0.6; tim10-1 inh: -9.8; Calb FLC: 7.1; SKKanGAS inh: 41.3

What do the screens show for `O=C(CCN1C(=O)c2ccccc2C1=O)NCc1ccc(Cl)cc1`?
tim23-1 inh: 8.3; PfHsp90 set2: -26.9; TIM10 inh: 3.0; tim10-1 inh: 9.7; Calb FLC: 2.0; SKKanGAS inh: 0.1

How did Clc1ccc(N=c2ssnc2Cl)cc1 do in these assays?
tim23-1 inh: 63.3*; PfHsp90 set2: 103.8*; TIM10 inh: 35.2; tim10-1 inh: 54.2*; Calb FLC: -2.9; SKKanGAS inh: -6.1; tim10-1 conf: 65.6*; tim23-1 conf: 88.3*

Results for CC(C)N1C(=O)/C(=C/c2nc3ccccc3c(=O)n2-c2ccccc2)c2ccccc21 ?
tim23-1 inh: 59.7*; PfHsp90 set2: -25.0; TIM10 inh: 47.3*; tim10-1 inh: 46.0*; Calb FLC: -5.0; SKKanGAS inh: 3.5; tim10-1 conf: 40.0*; tim10 confirm: 44.0*; tim23-1 conf: 57.5*

How did N#C/C(=C\c1cc(Br)ccc1F)C(=O)NC1CC1 do in these assays?
tim23-1 inh: 89.8*; PfHsp90 set2: -8.8; TIM10 inh: 51.5*; tim10-1 inh: 76.7*; Calb FLC: 4.9; SKKanGAS inh: -0.2; tim10-1 conf: 60.2*; tim10 confirm: 80.5*; tim23-1 conf: 91.2*

Results for CCCCCc1ccc(CC(=O)Nn2c(C)nc3ccccc3c2=O)cc1 ?
tim23-1 inh: 52.3*; PfHsp90 set2: -7.2; TIM10 inh: 7.4; tim10-1 inh: 59.9*; Calb FLC: -16.2; SKKanGAS inh: 5.0; tim10-1 conf: 48.2*; tim23-1 conf: 69.3*

How did Clc1ccc(-n2nnnc2Sc2ncnc3sccc23)cc1 do in these assays?
tim23-1 inh: 69.6*; PfHsp90 set2: -44.6; TIM10 inh: 1.7; tim10-1 inh: 43.0*; Calb FLC: 25.7; SKKanGAS inh: -8.7; tim10-1 conf: 32.9*; tim23-1 conf: 50.2*

What do the screens show for `FC(F)(F)c1nnc2ccc(N3CCCCCC3)nn12`?
tim23-1 inh: 50.1*; PfHsp90 set2: -4.8; TIM10 inh: 17.7; tim10-1 inh: 40.8*; tim10-1 conf: 25.0; tim23-1 conf: 32.8

What do the screens show for `N#Cc1ccccc1S(=O)(=O)Nc1ccc2c(c1)C(=O)OC2`?
tim23-1 inh: 18.0; PfHsp90 set2: 4.2; TIM10 inh: 7.5; tim10-1 inh: -9.6; Calb FLC: 0.2; SKKanGAS inh: -0.8

What do the screens show for `CSC1=NCCN1C(=O)Cc1ccc(-c2ccccc2)cc1`?
tim23-1 inh: 73.1*; PfHsp90 set2: -133.9; TIM10 inh: 59.1*; tim10-1 inh: 61.3*; Calb FLC: -9.1; SKKanGAS inh: 2.1; tim10-1 conf: 68.5*; tim10 confirm: 67.2*; tim23-1 conf: 35.4

How did CCC(C)Sc1ccc(-c2nc3ccc(C)cn3c2NC2CCCCC2)cc1 (stereo not given) do in these assays?
tim23-1 inh: 5.9; TIM10 inh: 0.8; tim10-1 inh: 19.4; Calb FLC: -0.2; SKKanGAS inh: 4.7

How did N#Cc1ccc(N=c2ssnc2Cl)cc1 do in these assays?
tim23-1 inh: 36.9; PfHsp90 set2: inconclusive; TIM10 inh: 14.4; tim10-1 inh: 30.8; Calb FLC: -14.6; SKKanGAS inh: -3.6

How did COc1ccc(/C=C/c2nc3ccccc3n2C)cc1 do in these assays?
tim23-1 inh: 66.0*; PfHsp90 set2: 22.0; TIM10 inh: 70.2*; tim10-1 inh: 56.8*; Calb FLC: 1.4; SKKanGAS inh: 66.0*; tim10-1 conf: 49.2*; tim10 confirm: 67.3*; tim23-1 conf: 46.6*

Results for NC(=O)Cn1c(=O)n(CCC(=O)Nc2ccc(F)cc2)c(=O)c2sccc21 ?
tim23-1 inh: 1.9; PfHsp90 set2: 5.4; TIM10 inh: 7.2; tim10-1 inh: -2.4; Calb FLC: 8.1; SKKanGAS inh: 1.2

How did Cc1ccc2cccc(NC(=S)NC(=O)c3c(Br)cnn3C)c2n1 do in these assays?
tim23-1 inh: 19.3; PfHsp90 set2: -7.5; TIM10 inh: 18.5; tim10-1 inh: 37.5; Calb FLC: -2.0; SKKanGAS inh: -7.1

How did Cc1cccc(CS(=O)(=O)c2nnc([C@H](Cc3ccccc3)NC(=O)OC(C)(C)C)o2)c1 do in these assays?
tim23-1 inh: 55.1*; PfHsp90 set2: 111.9*; TIM10 inh: 54.0*; tim10-1 inh: 68.9*; Calb FLC: -15.7; SKKanGAS inh: 78.8*; tim10-1 conf: 50.6*; tim10 confirm: 51.8*; tim23-1 conf: 60.5*

What do the screens show for `CCc1nc2ccccc2c2nc3ccccc3n12`?
tim23-1 inh: 51.2*; PfHsp90 set2: 3.4; TIM10 inh: 44.1*; tim10-1 inh: 58.8*; Calb FLC: 0.1; SKKanGAS inh: 4.2; tim10-1 conf: 46.5*; tim10 confirm: 22.1; tim23-1 conf: 48.5*

Results for COc1cc2sc(-c3ccc(S(C)(=O)=O)cc3)c(C#CCO)c2cc1OC ?
tim23-1 inh: 30.5; TIM10 inh: 13.0; tim10-1 inh: 22.0

Results for COc1ccc(Nc2nc(-c3ccccc3O)nc3ccccc23)cc1 ?
tim23-1 inh: 51.1*; PfHsp90 set2: -34.8; TIM10 inh: 32.6; tim10-1 inh: 45.7*; Calb FLC: 50.4; SKKanGAS inh: 21.5; tim10-1 conf: 35.7*; tim23-1 conf: 58.7*

Results for CCOC(=O)c1ccc(NC(=O)c2cc3ccccc3o2)cc1 ?
tim23-1 inh: 16.9; PfHsp90 set2: -0.7; TIM10 inh: 18.7; tim10-1 inh: 3.5; Calb FLC: -1.9; SKKanGAS inh: 3.0

How did Oc1ccc(Br)cc1-c1cc(-c2ccco2)[nH]n1 do in these assays?
tim23-1 inh: 68.3*; PfHsp90 set2: -14.7; TIM10 inh: 43.5*; tim10-1 inh: 47.5*; Calb FLC: 0.3; SKKanGAS inh: 10.3; tim10-1 conf: 32.2*; tim10 confirm: 33.6*; tim23-1 conf: 51.5*

Results for CCCCn1c(-c2cccs2)nc2nc3ccccc3nc21 ?
tim23-1 inh: 52.0*; TIM10 inh: 30.6; tim10-1 inh: 50.7*; Calb FLC: 2.1; SKKanGAS inh: 21.0; tim10-1 conf: 36.2*; tim23-1 conf: 66.0*

What do the screens show for `Cc1ccc(/C=N/n2cnc3sc4c(c3c2=O)CCCC4)o1`?
tim23-1 inh: 17.0; PfHsp90 set2: -2.4; TIM10 inh: 6.9; tim10-1 inh: 12.9; Calb FLC: 0.5; SKKanGAS inh: -5.4

Results for CCN(CC)S(=O)(=O)c1cc(NC(=O)Cn2ncc(Cl)c(Cl)c2=O)ccc1C ?
tim23-1 inh: -5.7; PfHsp90 set2: 7.4; TIM10 inh: -13.5; tim10-1 inh: 6.9; Calb FLC: -12.1; SKKanGAS inh: -9.3

Screening data: PubChem BioAssay, several laboratories
